PubChem BioAssay (Tox21)
Results filed as inconclusive are left out. A call without a number means that no potency is given here. Unmarked numbers belong to inactive results. Activity calls are given as the source filed them. Calls come from the whole dose curve; as a rule, active = well fitted curve in the direction sought with a large enough effect in the repeat runs; inconclusive = weak or mixed curves; inactive = no such curve, though single readings can be large; an effect the other way counts as inactive or inconclusive.

Key:
[1] = target: Cytochrome P450 2D6 (Homo sapiens) (UniProt P10635); experiment: Cytochrome P450 Family 2 Subfamily D Member 6 (CYP2D6) small molecule antagonists: luciferase reporter qHTS assay (AID 1671196); note: nearly all actives have a fitted effect of over 50% in size; note: potency is the fitted concentration of half-maximal effect
Chain of Cytochrome P450 2D6 (Homo sapiens) (P10635 whole entry, looked up): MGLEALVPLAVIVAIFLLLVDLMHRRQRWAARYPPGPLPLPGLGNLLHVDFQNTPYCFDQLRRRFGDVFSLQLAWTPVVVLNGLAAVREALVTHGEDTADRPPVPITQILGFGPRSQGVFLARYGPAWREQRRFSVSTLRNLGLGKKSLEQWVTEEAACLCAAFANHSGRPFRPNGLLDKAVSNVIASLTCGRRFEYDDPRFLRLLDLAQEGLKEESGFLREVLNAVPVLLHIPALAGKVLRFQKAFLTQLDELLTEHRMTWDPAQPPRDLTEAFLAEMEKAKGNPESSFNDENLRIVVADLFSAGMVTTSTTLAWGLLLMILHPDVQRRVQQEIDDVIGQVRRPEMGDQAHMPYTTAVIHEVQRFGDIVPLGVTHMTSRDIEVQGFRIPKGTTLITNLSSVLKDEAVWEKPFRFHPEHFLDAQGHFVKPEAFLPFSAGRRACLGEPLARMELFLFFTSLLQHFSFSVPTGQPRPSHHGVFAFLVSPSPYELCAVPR
Summary of the method: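 Luminogenic proluciferin substrate, CYP2D6 enzyme; 10 min RT preincubation with compound, NADPH regeneration system added, 1 h RT. Stop/detection reagent, 20 min RT, luminescence read (RLU). Signal proportional to CYP activity.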

[2] = target: Cytochrome P450 2C19 (Homo sapiens) (UniProt P33261); experiment: Cytochrome P450 Family 2 Subfamily C Member 19 (CYP2C19) small molecule antagonists: luciferase reporter qHTS assay (AID 1671197); note: nearly all actives have a fitted effect of over 65% in size; note: potency is the fitted concentration of half-maximal effect
Chain of Cytochrome P450 2C19 (Homo sapiens) (P33261 whole entry, looked up): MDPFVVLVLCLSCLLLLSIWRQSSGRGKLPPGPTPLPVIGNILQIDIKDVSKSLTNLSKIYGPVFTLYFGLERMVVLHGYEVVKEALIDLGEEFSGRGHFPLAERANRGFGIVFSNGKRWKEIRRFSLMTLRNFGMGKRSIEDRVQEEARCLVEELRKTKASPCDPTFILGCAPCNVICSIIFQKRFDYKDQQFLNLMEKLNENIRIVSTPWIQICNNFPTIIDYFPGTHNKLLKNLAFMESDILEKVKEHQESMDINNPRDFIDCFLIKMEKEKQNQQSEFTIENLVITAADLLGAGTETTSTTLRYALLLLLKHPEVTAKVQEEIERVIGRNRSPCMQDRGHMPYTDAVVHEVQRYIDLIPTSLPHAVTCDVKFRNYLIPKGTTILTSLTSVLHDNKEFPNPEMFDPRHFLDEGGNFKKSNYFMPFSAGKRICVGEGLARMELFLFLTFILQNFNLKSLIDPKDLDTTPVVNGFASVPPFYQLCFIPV
Summary of the method: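 First, compounds are pinned into enzyme-substrate mix and held 10 min at room temperature. Second, NADPH regeneration solution is added and plates incubate 1 h at 37C. Third, detection reagent is added and luminescence read after 20 min.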

[3] = target: Cytochrome P450 2C9 (Homo sapiens) (UniProt P11712); experiment: Cytochrome P450 Family 2 Subfamily C Member 9 (CYP2C9) small molecule antagonists: luciferase reporter qHTS assay (AID 1671198); note: nearly all actives have a fitted effect of over 50% in size; note: potency is the fitted concentration of half-maximal effect
Chain of Cytochrome P450 2C9 (Homo sapiens) (P11712 whole entry, looked up): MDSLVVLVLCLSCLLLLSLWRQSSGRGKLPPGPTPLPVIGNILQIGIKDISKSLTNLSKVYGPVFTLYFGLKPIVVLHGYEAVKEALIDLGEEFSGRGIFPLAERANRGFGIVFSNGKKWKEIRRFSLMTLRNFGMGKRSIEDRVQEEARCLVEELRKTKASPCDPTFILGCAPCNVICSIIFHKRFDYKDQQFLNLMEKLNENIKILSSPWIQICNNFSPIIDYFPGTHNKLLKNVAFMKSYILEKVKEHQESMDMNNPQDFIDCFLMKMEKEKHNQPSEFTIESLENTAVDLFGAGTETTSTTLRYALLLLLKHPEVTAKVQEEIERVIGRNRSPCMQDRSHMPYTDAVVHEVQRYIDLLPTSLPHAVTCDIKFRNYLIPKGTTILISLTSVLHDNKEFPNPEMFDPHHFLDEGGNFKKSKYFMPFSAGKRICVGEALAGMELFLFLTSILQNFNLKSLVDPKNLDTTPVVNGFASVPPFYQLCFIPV
Summary of the method: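 Enzyme-substrate mix preincubated with compound 10 min at room temperature; reaction started with NADPH regeneration solution, 1 h 37C. Luminescent luciferin product read after 20 min detection reagent.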

[4] = target: Cytochrome P450 1A2 (Homo sapiens) (UniProt P05177); experiment: Cytochrome P450 Family 1 Subfamily A Member 2 (CYP1A2) small molecule antagonists: luciferase reporter qHTS assay (AID 1671199); note: nearly all actives have a fitted effect of over 50% in size; note: potency is the fitted concentration of half-maximal effect
Chain of Cytochrome P450 1A2 (Homo sapiens) (P05177 whole entry, looked up): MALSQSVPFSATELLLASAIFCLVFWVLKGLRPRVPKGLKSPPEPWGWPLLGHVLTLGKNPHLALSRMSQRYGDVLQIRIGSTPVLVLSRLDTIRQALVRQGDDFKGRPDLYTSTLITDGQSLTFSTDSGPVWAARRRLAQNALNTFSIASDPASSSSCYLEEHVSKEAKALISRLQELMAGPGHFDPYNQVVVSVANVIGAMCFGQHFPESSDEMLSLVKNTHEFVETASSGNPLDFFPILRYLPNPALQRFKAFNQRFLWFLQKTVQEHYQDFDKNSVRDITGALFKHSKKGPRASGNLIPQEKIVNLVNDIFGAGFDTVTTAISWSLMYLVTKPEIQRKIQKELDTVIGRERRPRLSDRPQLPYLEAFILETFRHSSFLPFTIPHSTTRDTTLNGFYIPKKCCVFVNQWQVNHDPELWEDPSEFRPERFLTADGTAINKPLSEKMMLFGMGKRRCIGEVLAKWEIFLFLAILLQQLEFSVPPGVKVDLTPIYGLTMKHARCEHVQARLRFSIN
Summary of the method: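 Luminescence readout (relative luminescence units) after luciferin detection reagent, 20 min RT. Preceded by 1 h room-temperature CYP1A2 reaction with NADPH regeneration solution following 10 min compound preincubation with enzyme and proluciferin substrate. Furafylline positive control.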

[5] = target: Voltage-gated inwardly rectifying potassium channel KCNH2 (Homo sapiens) (UniProt Q12809); experiment: Human Ether-a-go-go-Related Gene (hERG) channel small molecule antagonists: fluorescence cell-based qHTS assay (AID 1671200);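 note: hERG-expressing U2OS cells given a thallium stimulus after FluxOR II dye loading; series mostly up to about 77 µM; nearly all actives have a fitted effect of over 50% in size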
Chain of Voltage-gated inwardly rectifying potassium channel KCNH2 (Homo sapiens) (Q12809 whole entry, looked up): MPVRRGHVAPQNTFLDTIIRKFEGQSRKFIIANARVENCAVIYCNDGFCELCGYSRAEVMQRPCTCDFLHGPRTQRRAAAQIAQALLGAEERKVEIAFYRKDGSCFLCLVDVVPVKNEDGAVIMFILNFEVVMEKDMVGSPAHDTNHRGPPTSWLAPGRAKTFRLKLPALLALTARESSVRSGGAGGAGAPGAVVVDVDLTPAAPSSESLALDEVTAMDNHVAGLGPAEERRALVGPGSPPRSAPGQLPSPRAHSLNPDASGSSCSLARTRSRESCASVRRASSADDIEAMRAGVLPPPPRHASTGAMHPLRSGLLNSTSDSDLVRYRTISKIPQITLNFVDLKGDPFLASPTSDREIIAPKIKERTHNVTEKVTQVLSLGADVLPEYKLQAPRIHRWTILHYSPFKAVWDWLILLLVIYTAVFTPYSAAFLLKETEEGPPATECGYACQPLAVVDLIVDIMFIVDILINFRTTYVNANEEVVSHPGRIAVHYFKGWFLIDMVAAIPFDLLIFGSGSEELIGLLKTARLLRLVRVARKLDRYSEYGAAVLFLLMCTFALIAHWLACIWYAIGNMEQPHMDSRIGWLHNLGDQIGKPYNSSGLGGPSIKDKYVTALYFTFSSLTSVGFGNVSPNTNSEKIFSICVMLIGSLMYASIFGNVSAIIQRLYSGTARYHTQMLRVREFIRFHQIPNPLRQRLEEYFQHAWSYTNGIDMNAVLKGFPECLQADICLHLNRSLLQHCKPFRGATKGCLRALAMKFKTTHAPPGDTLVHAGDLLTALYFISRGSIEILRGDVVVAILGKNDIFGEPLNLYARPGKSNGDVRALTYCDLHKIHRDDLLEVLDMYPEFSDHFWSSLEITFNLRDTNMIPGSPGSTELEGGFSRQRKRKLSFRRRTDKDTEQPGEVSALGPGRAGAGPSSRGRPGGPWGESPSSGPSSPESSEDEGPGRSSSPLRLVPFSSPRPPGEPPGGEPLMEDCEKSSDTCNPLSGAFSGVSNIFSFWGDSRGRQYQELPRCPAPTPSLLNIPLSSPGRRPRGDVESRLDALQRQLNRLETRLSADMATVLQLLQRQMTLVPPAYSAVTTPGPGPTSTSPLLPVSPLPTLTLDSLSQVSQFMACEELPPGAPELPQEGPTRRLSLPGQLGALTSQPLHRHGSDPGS
Summary of the method: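 Channel function was assessed by thallium flux. Cells seeded the previous day and kept at 37 C took up FluxOR II dye over 1 h in the dark at room temperature, then sat another 10 min before stimulation.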

[6] = target: Cytochrome P450 3A4 (Homo sapiens) (UniProt P08684); experiment: Cytochrome P450 Family 3 Subfamily A Member 4 (CYP3A4) small molecule antagonists: luciferase reporter qHTS assay (AID 1671201); note: nearly all actives have a fitted effect of over 50% in size; note: potency is the fitted concentration of half-maximal effect
Chain of Cytochrome P450 3A4 (Homo sapiens) (P08684 whole entry, looked up): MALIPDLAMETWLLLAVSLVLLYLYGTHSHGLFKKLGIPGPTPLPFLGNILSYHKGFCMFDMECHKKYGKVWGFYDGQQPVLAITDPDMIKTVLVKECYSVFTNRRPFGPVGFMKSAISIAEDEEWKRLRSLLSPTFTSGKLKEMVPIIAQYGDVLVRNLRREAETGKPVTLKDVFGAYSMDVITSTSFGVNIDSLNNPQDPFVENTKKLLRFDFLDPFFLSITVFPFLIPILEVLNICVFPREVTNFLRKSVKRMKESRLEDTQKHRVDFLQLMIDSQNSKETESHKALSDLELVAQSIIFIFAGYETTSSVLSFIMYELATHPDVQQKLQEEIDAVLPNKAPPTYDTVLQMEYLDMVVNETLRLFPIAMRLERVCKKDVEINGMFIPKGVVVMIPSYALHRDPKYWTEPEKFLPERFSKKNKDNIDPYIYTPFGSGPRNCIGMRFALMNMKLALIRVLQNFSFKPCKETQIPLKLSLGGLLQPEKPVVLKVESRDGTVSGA
Summary of the method: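 Compounds in DMSO were pin-transferred onto CYP3A4 enzyme-substrate mix and held 10 min at room temperature. NADPH regenerating solution started the reaction for 1 h; luciferin detection reagent stopped it, and luminescence was read after 20 min.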

SMILES	Potency [1]	Potency [2]	Potency [3]	Potency [4]	Potency [5]	Potency [6]
CC(=O)Nc1ccc(S(=O)(=O)Nc2ccc([N+](=O)[O-])cc2)cc1	inactive	15.5 µM (active)	13.8 µM (active)	inactive	inactive	inactive
Cc1ccc2ccc(Cl)cc2n1	inactive	inactive	inactive	15.5 µM (active)	inactive	inactive
O=C(CCN1CCN(CCO)CC1)N1c2ccccc2Sc2ccc(C(F)(F)F)cc21	inactive	inactive	inactive	inactive	inactive	–
Cc1[nH]cnc1-c1ccc(Cl)cc1	13.8 µM (active)	15.5 µM (active)	15.5 µM (active)	2.19 µM (active)	inactive	–
O=C(O)Cc1ccc(Cl)cc1Cl	31.7 µM (active)	inactive	inactive	inactive	inactive	inactive
OCCCCC(O)CO (stereo not drawn)	inactive	inactive	67.2 µM (active)	inactive	inactive	inactive
COc1cc(C(=S)N2CCOCC2)cc(OC)c1OC	inactive	21.9 µM (active)	inactive	inactive	inactive	inactive
CN(C)c1ccc(C=O)cc1	inactive	79.6 µM (active)	35.6 µM (active)	35.6 µM (active)	inactive	inactive
CC(N)C(=O)OC(C)(C)Cc1ccc(Cl)cc1 (stereo not drawn)	7.76 µM (active)	1.55 µM (active)	15.5 µM (active)	1.38 µM (active)	inactive	–
CN(C)CCOCCO	inactive	inactive	inactive	inactive	inactive	inactive
NS(=O)(=O)c1cc2c(cc1Cl)CN(C1CCCCC1)C2=O	inactive	inactive	inactive	inactive	inactive	inactive
CCCCCOC(=O)CCC	inactive	inactive	inactive	inactive	inactive	inactive
CC(C)NCC(O)COc1ccc(COCCOC(C)C)cc1 (stereo not drawn)	inactive	inactive	inactive	inactive	inactive	–
COc1ccc(S(=O)(=O)N2c3ccc(Cl)cc3[C@@](O)(c3ccccc3Cl)[C@H]2C(=O)N2CCC[C@@H]2C(N)=O)cc1OC	inactive	inactive	17.4 µM (active)	–	–	–
Cc1cc2cc3c(C)cc(=O)oc3c(C)c2o1	inactive	inactive	inactive	6.45 µM (active)	inactive	–
COc1ccc2c(c1OC)C(=O)O[C@@H]2[C@H]1c2c(cc3c(c2OC)OCO3)CCN1C	11 µM (active)	1.38 µM (active)	0.871 µM (active)	inactive	inactive	–

SMILES	Potency [1]	Potency [2]	Potency [3]	Potency [4]	Potency [5]	Potency [6]
COc1nccnc1NS(=O)(=O)c1ccc(N)cc1	inactive	inactive	inactive	inactive	inactive	inactive
CC(=O)c1sc(C)nc1C	inactive	inactive	inactive	inactive	inactive	inactive
C[C@H](CCC(=O)O)[C@H]1CC[C@H]2[C@@H]3C(=O)C[C@@H]4CC(=O)CC[C@]4(C)[C@H]3CC(=O)[C@]12C	inactive	inactive	inactive	inactive	inactive	inactive
N[C@@H](CCC(=O)Nc1ccc([N+](=O)[O-])cc1)C(=O)O	inactive	inactive	inactive	inactive	inactive	inactive
COc1ccc2c(c1)C(=O)N(CCc1ccc(S(=O)(=O)NC(=O)NC3CCCCC3)cc1)C(=O)C2(C)C	inactive	inactive	13.8 µM (active)	inactive	inactive	–
C=C(C)C(=O)OCCNC(C)(C)C	inactive	70.9 µM (active)	inactive	35.5 µM (active)	inactive	inactive
COc1cc(N)ccc1C	12.5 µM (active)	1.98 µM (active)	6.26 µM (active)	4.98 µM (active)	inactive	11.1 µM (active)
C=C(C)C(=O)OCCOP(=O)(O)OCCOC(=O)C(=C)C	inactive	inactive	inactive	inactive	inactive	inactive
Cc1ccccc1N=O	inactive	inactive	inactive	41 µM (active)	inactive	36.5 µM (active)
CC(C)C(=O)OCc1cccc(OC(=O)[C@@H]2N3C(=O)[C@@H](NC(=O)Cc4ccccc4)[C@H]3SC2(C)C)c1	inactive	inactive	12.3 µM (active)	inactive	–	–
CNC(=O)[C@H]1O[C@@H](n2cnc3c(NCc4cc(Cl)ccc4OCc4cc(C)no4)ncnc32)[C@H](O)[C@@H]1N	inactive	inactive	inactive	inactive	inactive	–
C=CC(OCC)OCC	inactive	inactive	inactive	inactive	inactive	inactive
Cc1ccc(S(=O)(=O)O)c(C)c1	inactive	inactive	inactive	inactive	inactive	inactive
CC(C)(C)c1cc(CCC(=O)NN)cc(C(C)(C)C)c1O	35.6 µM (active)	6.33 µM (active)	5.03 µM (active)	8.94 µM (active)	inactive	0.159 µM (active)
C=COCCOCCOCCOC=C	inactive	79.6 µM (active)	inactive	35.6 µM (active)	inactive	inactive
CC(C)CCCCOC(=O)c1ccccc1C(=O)OCCCCC(C)C	inactive	31.8 µM (active)	17.9 µM (active)	17.9 µM (active)	inactive	–
